# Source: PubChem
# A selection: hits, their analogues and other compounds. The true share with any hit is near 12%.
# BAZ2B block = blocks human BAZ2B. AlphaScreen BAZ2B-H3K14Ac peptide displacement. Potency, µM (doses to about 114 µM), for inactives: at the top dose activity change, negative = inhibition, most hits filed as inhibitors. actives 4.4% (n = 360,000). AID 504333; further: on the % scale 0 is the no-effect control and ±100 the full control effect; nearly all actives have a fitted effect of over 60% in size
# Target sequence (Q9UIF8 whole entry, looked up): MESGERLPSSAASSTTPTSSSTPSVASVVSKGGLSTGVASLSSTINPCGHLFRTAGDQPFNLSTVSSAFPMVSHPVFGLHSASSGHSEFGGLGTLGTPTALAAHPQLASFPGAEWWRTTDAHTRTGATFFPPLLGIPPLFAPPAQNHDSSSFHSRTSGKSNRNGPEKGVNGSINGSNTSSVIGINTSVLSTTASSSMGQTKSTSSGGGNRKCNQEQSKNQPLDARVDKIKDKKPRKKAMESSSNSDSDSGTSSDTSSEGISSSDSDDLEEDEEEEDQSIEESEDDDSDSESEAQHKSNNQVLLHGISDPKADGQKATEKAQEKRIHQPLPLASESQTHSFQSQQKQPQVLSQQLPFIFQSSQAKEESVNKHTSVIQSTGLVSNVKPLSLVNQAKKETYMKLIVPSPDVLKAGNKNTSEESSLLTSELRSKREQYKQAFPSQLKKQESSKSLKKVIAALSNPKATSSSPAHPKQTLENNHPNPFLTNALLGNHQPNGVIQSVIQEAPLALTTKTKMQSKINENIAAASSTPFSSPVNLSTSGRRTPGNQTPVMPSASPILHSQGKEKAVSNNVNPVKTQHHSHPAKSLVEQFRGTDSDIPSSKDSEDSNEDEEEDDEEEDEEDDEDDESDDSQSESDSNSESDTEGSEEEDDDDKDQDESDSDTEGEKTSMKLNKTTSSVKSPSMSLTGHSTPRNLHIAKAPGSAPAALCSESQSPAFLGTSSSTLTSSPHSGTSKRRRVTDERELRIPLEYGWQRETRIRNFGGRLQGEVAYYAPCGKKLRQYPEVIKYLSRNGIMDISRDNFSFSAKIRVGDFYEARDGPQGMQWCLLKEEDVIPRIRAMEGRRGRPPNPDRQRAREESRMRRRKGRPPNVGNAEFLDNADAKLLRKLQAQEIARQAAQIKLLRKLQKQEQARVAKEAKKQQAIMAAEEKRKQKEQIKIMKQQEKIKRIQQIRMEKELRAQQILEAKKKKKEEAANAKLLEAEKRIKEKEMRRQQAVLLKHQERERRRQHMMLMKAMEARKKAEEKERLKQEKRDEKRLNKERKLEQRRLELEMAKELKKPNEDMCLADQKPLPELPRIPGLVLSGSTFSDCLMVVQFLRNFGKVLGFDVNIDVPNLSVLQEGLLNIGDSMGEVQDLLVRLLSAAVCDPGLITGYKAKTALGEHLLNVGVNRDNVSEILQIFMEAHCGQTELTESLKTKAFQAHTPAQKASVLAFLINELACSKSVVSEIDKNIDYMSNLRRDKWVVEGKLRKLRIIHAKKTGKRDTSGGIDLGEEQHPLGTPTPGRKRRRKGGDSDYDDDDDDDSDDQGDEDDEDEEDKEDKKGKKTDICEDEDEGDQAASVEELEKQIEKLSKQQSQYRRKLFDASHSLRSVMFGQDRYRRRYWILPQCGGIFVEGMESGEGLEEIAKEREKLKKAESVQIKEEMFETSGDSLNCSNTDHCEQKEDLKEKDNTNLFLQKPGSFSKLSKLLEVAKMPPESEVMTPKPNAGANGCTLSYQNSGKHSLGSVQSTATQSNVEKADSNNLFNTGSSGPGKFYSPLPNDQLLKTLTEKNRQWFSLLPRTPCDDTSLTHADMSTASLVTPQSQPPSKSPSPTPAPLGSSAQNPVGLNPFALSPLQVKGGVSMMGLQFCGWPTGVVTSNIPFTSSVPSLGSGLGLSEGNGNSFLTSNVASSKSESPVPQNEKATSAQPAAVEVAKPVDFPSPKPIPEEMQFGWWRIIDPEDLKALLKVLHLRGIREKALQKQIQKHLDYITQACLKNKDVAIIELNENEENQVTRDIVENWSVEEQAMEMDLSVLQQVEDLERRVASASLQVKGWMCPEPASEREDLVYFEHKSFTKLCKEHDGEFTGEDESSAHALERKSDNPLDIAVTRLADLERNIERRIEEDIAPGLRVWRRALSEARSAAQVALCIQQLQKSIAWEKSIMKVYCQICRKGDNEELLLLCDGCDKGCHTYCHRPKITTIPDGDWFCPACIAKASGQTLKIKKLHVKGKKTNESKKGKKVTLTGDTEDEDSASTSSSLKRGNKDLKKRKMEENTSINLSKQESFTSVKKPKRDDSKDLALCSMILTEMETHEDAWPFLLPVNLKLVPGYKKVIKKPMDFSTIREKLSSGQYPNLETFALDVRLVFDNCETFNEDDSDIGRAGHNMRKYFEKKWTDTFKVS
#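 BAZ2B (50 nM) with biotin-H3(5-23)K14Ac peptide (50 nM) in PBS pH 7.4, 0.01% Tween-20, preformed 30 min, then compound 30 min at room temperature; top concentration 110uM. AlphaScreen streptavidin donor/nickel chelate acceptor beads (10 ug/mL final), 20 min dark, signal read.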
# JMJD2A Tudor = JMJD2A Tudor domain (human) inhibition. O75164. AlphaScreen JMJD2A-Tudor / H3K4me3 peptide binding. Potency, µM (top dose mostly 114 µM), inactives show at the highest dose activity change, negative = inhibition, usual class: inhibitors. actives 4.4% (n = 390,000); further: on the % scale 0 is the no-effect control and ±100 the full control effect; nearly all actives have a fitted effect of over 50% in size
# HP1b chromo inh = HP1-beta chromodomain-methylated histone interaction inhibition | P83916 | AlphaScreen HP1-beta / biotin-H3K9me3 peptide binding | Potency, µM (series often up to 114 µM), inactives show top-dose activity change, negative = inhibition, most hits filed as inhibitors | actives 0.56% (n = 390,000); further: nearly all actives have a fitted effect of over 70% in size
#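 Compound inhibition of the preformed complex between 50 nM HP1-beta and 50 nM biotinylated H3K9me3 peptide was read by AlphaScreen. Buffer was PBS pH 7.4 with 0.01% Tween-20. Incubations ran 30 min at room temperature, with 10 ug/mL donor/acceptor beads.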
# Sfp PPTase inh = blocks B. subtilis Sfp PPTase activity. Q9F4F7. Biochemical Sfp PPTase activity, qHTS. Potency, µM, for inactives: largest response in the series, negative = inhibition, hits mostly inhibitors. actives 3.5% (n = 310,000);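 further: the enzyme is Sfp with the accession as filed and its product quenches rhodamine fluorescence; 0% = enzyme reaction without inhibitor and -100% = no enzyme wells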
#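 Fluorescence-quenching assay with 15 nM Sfp, 5 uM rhodamine-CoA and 12.5 uM BHQ-2-labelled ybbR peptide in pH 7.6 Hepes/MgCl2 buffer. Enzyme was pre-incubated with compound for 15 min at room temperature. Rate was taken from the 30-min fluorescence change (525/598 nm).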
# G9a block = G9a (human) methyltransferase inhibition; G9a H3K9 monomethylation, AlphaScreen, 2 h; Potency, µM (titrated, usually from 102 µM), for inactives: top-dose activity, negative = inhibition, most hits filed as inhibitors; actives 8.8% (n = 350,000); further: on the % scale 0 is the no-effect control and ±100 the full control effect; nearly all actives have a fitted effect of over 75% in size
#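 AlphaScreen detection with an anti-monomethyl H3K9 antibody quantified product after a 2 h room-temperature reaction containing 500 nM biotinylated H3K9 peptide, 20 µM SAM and 20 nM enzyme, which had been preincubated 15 min with compound.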
# PLK1 PBD block = blocks phosphopeptide binding to human PLK1 polo-box domain | P53350 | Plk1 PBD binding of FITC phosphopeptide, fluorescence polarization | Potency, µM, for the others: max response, negative = inhibition, actives largely listed as inhibitors | actives 2.8% (n = 360,000) | AID 720504; further: series mostly up to about 57 µM; on the % scale 0 is the no-effect control and ±100 the full control effect; nearly all actives have a fitted effect of over 65% in size
# Starred values were filed as active, the others as inactive; ? = inconclusive; . = not tested or not shown; [ ] = dose if it differs, or a comment. The call rests on the fitted dose curve; in most records, active means well fitted curve in the direction sought with a large enough effect; inconclusive means small, poorly fitted or top-dose-only effect, or another doubt; inactive means no such curve, though single readings can be large; an effect the other way counts as inactive or inconclusive. Potency means the concentration at half of the fitted maximal effect.
SMILES,BAZ2B block,JMJD2A Tudor,HP1b chromo inh,Sfp PPTase inh,G9a block,PLK1 PBD block
Cc1c(P(=S)(c2ccccc2)c2ccccc2)c2ccccc2n1C/C=C/c1ccccc1,.,-2%,.,.,.,.
Cc1nc(N(C)C)c2sc(=S)n(-c3ccccc3)c2n1,1%,?,17%,6%,5%,27µM*
CCN(CCCNC(=O)c1nn(-c2ccc(OC)cc2)c(=O)c2c1c1ccccc1n2C)c1ccccc1,.,-8%,30%,.,-2%[59 µM],.
C[C@H](O/N=C1/[C@H]2O[C@@H]2[C@@H](O)[C@H]2[C@H]1CCn1c(=O)n(-c3ccccc3)c(=O)n12)c1cn([C@H]2COC[C@H]2O)nn1,.,.,.,11%,.,.
CSc1ccc(OC2(C)CCN(Cc3ccc(-c4ccccn4)cc3)C2)cc1 (centres undefined),.,.,.,.,.,-3%
C[C@H](CO)N1C[C@H](C)[C@@H](CN(C)C)Oc2c(NS(=O)(=O)c3cccs3)cccc2C1=O,.,-21%,14%,.,.,-15%
CNC(=O)C(C)Sc1ccc(S(=O)(=O)N2CCOCC2)cn1 (centres undefined),4%,-18%,23%,.,?,-3%
Fc1ccc(-c2nc3ccc(Br)cn3c2Cc2ccccc2C(F)(F)F)cc1,.,.,.,.,.,-19%
Cc1occc1C(=O)NNC(=S)NC(=O)COc1ccc(Cl)cc1Cl,-18%,-20%,?,9%,8.9µM*,-22%
O=C(O)c1c(-c2ccccc2)c2oc3ccccc3c2[nH]c1=O,12%,-3%,24%,?,?,-8%
CC(=O)c1cc(CC(=O)N2CCc3c([nH]c4ccccc34)C2c2ccccn2)cs1 (centres undefined),-36%,?,-18%,20µM*,?,-5%
Cc1[nH]n(-c2ccccc2)c(=O)c1N=Nc1ccc2c(c1)OCCO2,6.3µM*,22µM*,?,-2%,7.1µM*,0%
COCCCN(C(=S)Nc1c(C)cc(C)cc1C)C(C)c1ccccn1 (centres undefined),-25%,-7%,6%,22µM*,40µM*,24µM*
CCOC(=O)c1c(-c2ccccc2)csc1NC(=O)c1cc(-c2ccc(F)cc2)on1,-10%,1%,-15%,.,4µM*,.
O=C(O)COc1ccccc1C=NNc1ccc([N+](=O)[O-])cc1S(=O)(=O)Nc1ccc(Cl)cc1,.,-33%,-6%,.,.,24µM*
COc1ccccc1Cc1nc2ccccc2nc1SCC(=O)N(C)c1ccc(F)cc1,12%,-19%,28%[57 µM],.,-4%[59 µM],.
COc1ccc(/C=C(/NC(=O)c2ccccc2)C(=O)NCCCn2ccnc2)cc1OC,-23%,-3%,27%,11%,14%,0%
Cc1cccc(S(=O)(=O)NC2CCN(C#N)C2)c1 (centres undefined),.,-4%,.,.,.,.
O=C(Nc1nc(-c2ccccn2)cs1)C1CC(=O)N(c2ccc3c(c2)OCCO3)C1 (centres undefined),40µM*,35µM*,14%,-2%,11%[59 µM],-12%
COc1cc(/C=C2\SC(=S)N(CCCCC(=O)O)C2=O)ccc1OS(=O)(=O)c1ccc(C)cc1,35µM*,50µM*,?,.,?,30µM*
Cc1cccc(N2C(=O)CC(Sc3nccc(C)n3)C2=O)c1 (centres undefined),11%,-11%,48%,11%,?,-16%
CC1CCN(c2oc(-c3ccccc3Cl)nc2C#N)CC1,10µM*,?,?,?,10µM*,-4%
Cc1ccc(S(=O)(=O)/N=C2\C=C(Nc3ccc(O)cc3)C(=O)c3ccccc32)cc1,.,5.6µM*,13µM*,.,.,-6%
CCN(CC(=O)Nc1ccc(NC(C)=O)cc1)C(=O)c1cccc(S(=O)(=O)N2CCc3ccccc3C2)c1,-6%,-6%,28%,.,3.2µM*,-6%
CC12CCC(=O)N1C(C(=O)NNC(=O)c1ccccc1)CS2 (centres undefined),15%,4%,37%,.,-3%,-5%
CCOC(=O)c1c(CN2CCN(CCO)CC2)n(-c2ccccc2)c2cc(Br)c(O)cc12,-26%,-30%,9%,-8%,?,-1%
Cc1cc(C)cc(C(=O)NCC(=O)OCC(=O)Nc2cccnc2Cl)c1,3%,10µM*,-18%,20%,5%,-13%
Cc1cc(C)n(C(=O)c2cc([N+](=O)[O-])cc([N+](=O)[O-])c2)n1,?,-36%,-25%,-5%,71µM*,-7%
CC(C)OCC(O)CN1CCC(Cc2ccccc2)CC1 (centres undefined),-19%,16%,55%,6%,-3%,4%
Cn1c(SCc2ccc(F)cc2)nc2ccc(C(=O)NCc3ccccc3)cc21,-26%,-5%,-5%,.,-3%[59 µM],.
